D1 ag = activates the human D1 dopamine receptor | activation, % at 2 µM | 1% of 360,000 active | HEK293 T-REx D1 cells, calcium flux, agonist mode | P21728 | AID 504660; in the data active = activation above about 30%; also: 0% is about no effect
Target sequence (P21728 whole entry, looked up): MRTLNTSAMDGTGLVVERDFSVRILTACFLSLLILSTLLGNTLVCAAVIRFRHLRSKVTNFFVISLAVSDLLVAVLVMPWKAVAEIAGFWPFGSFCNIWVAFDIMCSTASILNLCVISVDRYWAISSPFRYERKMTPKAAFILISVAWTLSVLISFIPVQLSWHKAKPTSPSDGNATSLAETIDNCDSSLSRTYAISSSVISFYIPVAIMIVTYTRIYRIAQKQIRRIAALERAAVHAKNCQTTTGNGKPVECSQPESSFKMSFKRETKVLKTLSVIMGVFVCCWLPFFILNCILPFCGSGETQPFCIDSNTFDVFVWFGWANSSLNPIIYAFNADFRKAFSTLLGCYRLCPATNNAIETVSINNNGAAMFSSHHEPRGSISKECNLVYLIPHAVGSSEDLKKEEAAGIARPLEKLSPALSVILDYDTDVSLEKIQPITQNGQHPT
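Inducible HEK293 T-REx D1 cells, force-coupled to calcium signalling, were plated at 4000 cells/well with tetracycline and held overnight at 30 C. After no-wash calcium dye loading, compound-evoked calcium rise over 180 s flagged agonists.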
DRD3 antagonist = D3 dopamine receptor (human) antagonism. D3R cells, DiscoveRx beta-arrestin luminescence, antagonist mode; active compounds read low. max response, negative = inhibition, %. 2.5% of 360,000 active. AID 652054; in the data active = max response below about -50%; inconclusive = no clear call, values can overlap the other calls; also: % is scaled to controls: 0 for no effect and ±100 for the full control effect
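Cells expressing the human receptor were seeded at 1500 cells/well, incubated overnight at 37 degrees C in 5% CO2, then exposed to library compounds with dopamine controls for 90 minutes at 37 degrees C before luminescent detection.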
D1 antagonist = human D1 dopamine receptor antagonism | AID 504652 | HEK293 TREx D1 cells, calcium flux, dopamine EC80; active compounds read low | P21728 | 3.2% of 360,000 active | activity change, negative = inhibition, % at 10 µM; in the data active = activity change below about -30%; also: % is scaled to controls: 0 for no effect and ±100 for the full control effect
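Using tetracycline-induced force-coupled D1 Hek293 cells and a calcium dye, signals were followed for 180 s after compound, then for 180 s after EC80 dopamine, to detect inhibitors.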
D1 PAM = potentiators of human D1 dopamine receptor. HEK293 TREx D1 cells, calcium flux, dopamine EC20 potentiation. potentiation, % at 10 µM. 0.036% of 360,000 active; in the data active = potentiation above about 30%; also: 0% is about no effect
DRD3 agonist = activates the human D3 dopamine receptor; max activation, %; D3R DiscoveRx beta-arrestin cells, luminescence, 90 min; P35462; 0.58% of 410,000 active; AID 652048; in the data active = max activation above about 30%; also: 0% is about no effect
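Agonist-mode cell screen: cells plated at 1500/well and incubated overnight at 37 °C, then exposed to library compounds for 90 min at 37 °C. Detection reagent was added for 30–60 min at room temperature, and luminescence was read.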
* marks the source's active call; other numbers are inactive results; ? = inconclusive; . = no result shown. The list is not random: actives were taken first. Their share in the collection is about 6%.

SMILES | D1 ag | DRD3 antagonist | D1 antagonist | D1 PAM | DRD3 agonist
COC(=O)c1ccc([C@H]2Nc3ccc(S(=O)(=O)Nc4cccc(C)c4)cc3[C@H]3C=CC[C@H]32)cc1 | 0 | . | -85* | 2 | 0
COc1ccc(CNc2nc3ccccc3n2C(C)C)cc1 | 1 | -20 | 10 | -7 | -9
Cc1ccccc1Cn1nc(C)c(NC(=O)c2nc3n(n2)C(C(F)F)CC(C)N3)c1C (stereo not drawn) | 0 | 11 | 6 | -4 | 1
O=C(c1ccc(Cl)cc1)C1CCCN(Cc2cnn(-c3ccccc3)c2)C1 (stereo not drawn) | 1 | -71* | 15 | 1 | -13
COc1ccccc1C(CNC(=O)c1cccc(S(=O)(=O)Nc2ccc(F)cc2)c1)N1CCCC1 (stereo not drawn) | . | -20 | . | . | -17
O=C(CCNC(=O)N1CC(=O)Nc2ccccc21)NCc1ccc(Cl)cc1 | . | 0 | . | . | -4
CCc1nn(CC(=O)Nc2ccc(N(CC)CC)cc2C)c(=O)c2cc3sccc3n12 | -1 | . | -8 | 0 | -12
CC(C)(C)n1nnnc1C(c1ccccc1)N1CCCN(Cc2ccc(F)cc2)CC1 (stereo not drawn) | . | -105* | . | . | -13
Cc1cccc(NC(=O)NC2CCCCCCC2)c1 | 12 | -4 | -34* | -6 | 8
CNC(=O)/C(C#N)=C/c1c(N2CCN(c3cccc(Cl)c3)CC2)nc2c(C)cccn2c1=O | 2 | -57* | -18 | 9 | -39
Cc1ccc(Cl)cc1NC(=O)CC1Sc2ccccc2NC1=O (stereo not drawn) | 0 | . | 16 | -1 | -7
Cn1c(=O)n(CC(=O)NC2CCCCC2)c(=O)c2ccccc21 | 1 | -59* | -7 | -4 | -7
C/C(O)=c1/cnc2nc3ccccc3n2c1=O | 3 | 1 | -44* | -8 | 0
Cn1c(C(=O)NCCN2CCc3ccccc3C2)cc2c(=O)n(C)c3ccccc3c21 | 2 | -88* | -9 | -6 | -12
O=C(CNC(=O)c1nc[nH]c1C(=O)N1CCc2ccccc2C1)OCc1ccccc1 | -1 | 54 | -20 | 3 | 40*
CC(=O)c1c(C)nc2ccccc2c1N | 0 | 2 | 9 | 3 | 4
CCSC1=N/C(=C/c2ccsc2)C(=O)N1c1ccccc1 | 5 | 5 | -72* | -12 | 11
CCc1ccc(NC(=O)c2sc3nc(C)nc(N4CCN(c5ccccn5)CC4)c3c2C)cc1 | 2 | 17 | -84* | -12 | -4
COc1ccc(NC(=O)C2Cc3ccccc3CN2S(=O)(=O)c2ccccc2)cc1OC (stereo not drawn) | 1 | . | -59* | 0 | -6
CC(=O)C1=C(c2ccc(Cl)c(Cl)c2)N(C(C)=O)n2cnnc2S1 | 1 | . | . | 2 | -22
COc1cc(/C=c2\sc3n(c2=O)C(c2ccccc2)C(c2ccccc2)=NN=3)ccc1O (stereo not drawn) | 10 | -76* | -2 | -1 | -9
Cc1c(C(=O)Nc2ccccc2F)sc2ncnc(N(C)C3CCCCC3)c12 | 9 | . | 2 | -2 | 2
O=C(CCSCc1cccc(Cl)c1)NCc1ccccc1Cl | 8 | . | -11 | -1 | 1
CCOC(=O)c1ccc(Nc2nc3ccccc3nc2NS(=O)(=O)c2ccc(Cl)cc2)cc1 | 15 | . | -40* | -2 | 8
Cc1ccc(C)c(OCC(=O)Nc2ccc(S(=O)(=O)Nc3onc(C)c3C)cc2)c1C | 1 | . | 0 | 0 | -7
SMILES | D1 ag | DRD3 antagonist | D1 antagonist | D1 PAM | DRD3 agonist
O=C(COC(=O)C12CC3CC(CC(O)(C3)C1)C2)NCCc1ccc(Cl)cc1 | 1 | -13 | -40* | -14 | -5
COC(=O)c1ccc(/C=N/OCC(=O)NCc2ccc(F)cc2)cc1 | 1 | 12 | -51* | -4 | 13
O=C(CSc1nnc(Nc2ccccc2)s1)NCc1ccco1 | 1 | 15 | 4 | -4 | -1
CC(O)C(O)C(O)C(O)C1NCCS1 (stereo not drawn) | 0 | ? | -66* | 1 | 10
COc1ccc(N=c2oc3c(OC)cccc3cc2C(=O)NCc2ccco2)cc1OC | 0 | 18 | -7 | 5 | 33*
O=C(Cc1ccccc1)N/N=C/c1cc(Br)cc(Br)c1O | 6 | -28 | -9 | -9 | -24
C[C@@H]1CCCCO[C@@H](CN(C)S(=O)(=O)c2cn(C)cn2)[C@@H](C)CN([C@H](C)CO)C(=O)c2cc(N(C)C)ccc2O1 | . | 10 | . | . | 0
Cc1ccc(Cl)cc1NC(=O)COCc1cc(-c2ccco2)on1 | 0 | . | 1 | 3 | 2
COc1cccc2sc(N(Cc3cccnc3)C(=O)c3ccc4c(c3)OCCO4)nc12 | 4 | . | -1 | -2 | 6
C=CC[n+]1c(-c2ccc(OC)cc2)csc1NNC(=O)Nc1ccccc1 | 3 | -6 | -18 | 2 | 1
CN[C@@H]1[C@@H](O)[C@@H](O[C@@H]2[C@@H](O)[C@H](O[C@H]3O[C@H](CN)[C@@H](O)[C@H](O)[C@H]3O)[C@@H](N)C[C@H]2NC(=O)C(O)CN)OC[C@]1(C)O (stereo partly drawn) | . | . | . | . | 7
Cc1cccc(NC(=O)CSc2nc3ccccc3nc2N2CCOCC2)c1C | 0 | . | -1 | -2 | 4
Cc1cccc(C)c1-n1nnnc1C(c1ccnc2ccccc12)N(C)Cc1ccc(Cl)c(Cl)c1 (stereo not drawn) | . | 1 | . | . | -3
CCOc1ccc2c(c1)nc(C)n2C | 1 | 6 | -47* | -8 | -19
O=c1/c(=C/c2ccc(O)c([N+](=O)[O-])c2)sc2nc3ccccc3n12 | 7 | -8 | -2 | -8 | 2
CCN(CC)CCn1c(NC(=O)c2ccc(C(F)(F)F)cc2)nc2ccccc21 | 2 | -54* | -3 | -5 | -11
COc1ccc(C(=O)NCc2nnnn2-c2ccc(C)c(C)c2)cc1 | 0 | . | -2 | -2 | -12
COc1cc(/C=N/N=C2\CC3CCC2(C)C3(C)C)ccc1O (stereo not drawn) | 3 | 13 | -60* | 0 | 7
CCOC(=O)c1c(C)[nH]c(C)c1S(=O)(=O)N1CCN(c2ccc(F)cc2)CC1 | 4 | 3 | 9 | 2 | 2
CCOc1ccc(-c2nc3c(C#N)c[nH]n3c2NC2CCCCC2)cc1 | -1 | . | 4 | -1 | -16
CN(C)/C=C(\C#N)C(=O)N/N=C/c1ccccc1 | 3 | -20 | -31* | 0 | -9
O=C(COC(=O)c1ccncc1)NC(=O)C1CCCCC1 | 4 | 23 | -36* | 2 | 9
NC(=O)c1ncn([C@@H]2O[C@H](CO)[C@@H](O)[C@H]2O)c1N | . | . | . | . | -2
O=C(NNC(=O)c1cc2cc(Br)ccc2oc1=O)c1ccc(O)cc1 | -1 | -62* | -19 | 4 | -1
C=CCc1cc(C)ccc1OCC(O)CN1CCN(c2ccccc2)CC1 (stereo not drawn) | 2 | -24 | -19 | -8 | 75*
O=C(Nc1ccc2c(c1)OCO2)c1cc2nc(C3CC3)cc(C(F)(F)F)n2n1 | 1 | 14 | 4 | 2 | 20

Screening results from PubChem BioAssay.
